According to PubChem BioAssay AID2599 (Sanford-Burnham Center for Chemical Genomics, 2010):
In all, about 330,000 compounds went through this assay and about 5,800 (1.8%) were called active.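 The calls were made as follows: active = inhibition above about 50% at the single tested dose (limit read from the data); inactive = the rest.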 This excerpt belongs to a sample that is enriched for actives.

The molecules below were run against Sentrin-specific protease 6 (Homo sapiens) (UniProt Q9GZR1) (assay: inhibition of human SENP6 catalytic domain – biochemical, luminescence, uHTS, primary screen (AID 2599;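 also: plate controls were DMSO wells with enzyme for no effect and DMSO wells lacking enzyme for full effect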)). Conditions: Recombinant SENP6 catalytic domain, aminoluciferin luminescence; at 10 µM; active compounds read high.
Chain of Sentrin-specific protease 6 (Homo sapiens) (Q9GZR1 628-1112 limits assumed): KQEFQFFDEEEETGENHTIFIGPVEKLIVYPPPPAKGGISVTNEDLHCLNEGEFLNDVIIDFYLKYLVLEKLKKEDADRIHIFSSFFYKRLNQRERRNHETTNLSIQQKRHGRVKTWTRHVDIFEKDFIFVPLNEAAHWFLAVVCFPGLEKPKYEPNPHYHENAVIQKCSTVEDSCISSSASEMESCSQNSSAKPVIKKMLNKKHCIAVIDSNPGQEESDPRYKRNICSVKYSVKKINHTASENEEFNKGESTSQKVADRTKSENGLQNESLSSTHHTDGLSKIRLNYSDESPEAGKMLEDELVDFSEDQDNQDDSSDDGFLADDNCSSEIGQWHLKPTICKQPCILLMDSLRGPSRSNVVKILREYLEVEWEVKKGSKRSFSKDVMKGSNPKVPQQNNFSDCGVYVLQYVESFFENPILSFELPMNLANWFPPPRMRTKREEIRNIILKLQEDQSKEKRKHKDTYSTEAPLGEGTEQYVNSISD
`Cc1ccccc1C(OCCN(C)C)C1CCCCC1` (configuration not stated) was tested, and the inhibition was -10.8% (inactive).
For `Cc1cc(C)nc(-n2nc(C)cc2NC(=O)c2ccc(F)cc2F)n1`, the inhibition was 6.48% (inactive).
For `CC1(C)C2CCC13CS(=O)(=O)NC3C2` (configuration not stated), the inhibition was -8.89% (inactive).
In the case of `Brc1ccc(-c2nnc(-c3ccccc3)o2)o1`, the inhibition is reported as 67.5% (active).
For `Cc1[nH]c(C)c(S(=O)(=O)N2CCC(C)CC2)c1C(=O)N1CCCC1`, the inhibition was 0.187% (inactive).
With `CCC(NC(=O)c1cc(COc2ccc(F)c(F)c2)on1)c1ccncc1` (configuration not stated) the inhibition was 12.2% (inactive).
In the case of `CNC(=O)c1sc(NCc2ccccc2OC)nc1C`, the inhibition is reported as 8.32% (inactive).
In the case of `Cc1cccc(C)c1NC(=O)CNC(=O)c1ccc2c(c1)OCCO2`, the inhibition is reported as -7.93% (inactive).
In the case of `COC(=O)N/N=C/c1ccc(/C=N/NC(=O)OC)cc1`, the inhibition is reported as -17.5% (inactive).
`COc1cc(/C=N/NC(=O)CCc2n[nH]c(=O)[nH]c2=O)ccc1O` was tested, and the inhibition was -10.3% (inactive).
For `O=C(N/N=C/c1cccnc1)c1ccc(NC(=O)c2ccc(F)cc2)cc1`, the inhibition was -21.5% (inactive).
`COc1ccc(CCC(C)N2CCc3ccccc3C2)cc1` (configuration not stated) was tested, and the inhibition was -16.3% (inactive).
In the case of `O=C(Nc1ccn(Cc2ccccc2F)n1)c1ccc(COc2ccc(Cl)cc2Cl)o1`, the inhibition is reported as 25.5% (inactive).
For `COc1cccc(C(=O)Nc2ccc(N3CCCC3)cc2)c1`, the inhibition was 97.6% (active).
In the case of `O=C1/C(=C/c2cccs2)CCc2ccccc21`, the inhibition is reported as 94.5% (active).
For `Cc1ccccc1NC(=O)C1CCN(C(=O)NC2CCCCC2)CC1`, the inhibition was -18.9% (inactive).
In the case of `O=C(Nc1ccc(Cl)cc1)Nc1ccc(C(=O)N2CCOCC2)cc1`, the inhibition is reported as -8.3% (inactive).
`Cc1ccc(-c2cc(C(=O)N/N=C/C=C/c3ccccc3)n[nH]2)o1` was tested, and the inhibition was 1.41% (inactive).
`CCn1cc(-c2cc(C(=O)O)on2)c(C)n1` was tested, and the inhibition was 15.3% (inactive).
`CC(C)(C)c1cc(C(=O)N/N=C/c2ccc([N+](=O)[O-])s2)n[nH]1` was tested, and the inhibition was 35.9% (inactive).
With `C=CCC(C(=O)c1ccccc1)[N+](C)(C)CC=C` (configuration not stated) the inhibition was -7.76% (inactive).
In the case of `CC(C)CCNC(=O)CC1C(=O)N(Cc2ccccc2)C(C)c2nc3ccccc3n21` (configuration not stated), the inhibition is reported as -1.07% (inactive).
For `COc1ccc(CCc2nc(-c3cccs3)no2)cc1`, the inhibition was 19.7% (inactive).
In the case of `CC(=O)Nc1cccc(C(=O)OCC(=O)c2ccc3c(c2)OCO3)c1`, the inhibition is reported as 83.6% (active).
`COc1cc(NC(=O)c2ccc3c(c2)OCO3)ccc1NC(=O)c1cccs1` was tested, and the inhibition was -45.6% (inactive).
With `Cc1cccc(NC(=O)c2cccnc2Cl)n1` the inhibition was 24.9% (inactive).
For `CN(C(=O)c1c(Cl)cnn1C)C12CC3CC(CC(C3)C1)C2`, the inhibition was 5.39% (inactive).
In the case of `CNc1nc(SC)nc(N(C#N)CC(=O)OC)n1`, the inhibition is reported as 11.5% (inactive).
With `COc1ccc(-c2cn3ccsc3n2)cc1` the inhibition was 64% (active).
In the case of `O=C(/C=C/c1cnc2ccccc2n1)NC1CCCCCC1`, the inhibition is reported as -2.57% (inactive).
For `COc1cccc(NC(=O)N2CCC(NC(=O)C(Cc3cccc(C)c3)NC(C)=O)CC2)c1` (configuration not stated), the inhibition was 20.6% (inactive).
For `CSCCC(NC(=O)c1ccccc1)C(=O)N1CCN(Cc2ccc(Cl)cc2)CC1` (configuration not stated), the inhibition was -6.84% (inactive).
`CN(C(=O)c1cccc(NC(=O)C2CCN(C(=O)OC(C)(C)C)CC2)c1)C1CCC1` was tested, and the inhibition was -7.07% (inactive).
For `COCCN(CCOC)c1nc(N)c2c(N)nc3c(c2c1C#N)CC(=O)N3Cc1ccc(Cl)cc1`, the inhibition was 81.3% (active).
With `Brc1ccccc1C1Nc2cccc3cccc(c23)N1` the inhibition was 51.7% (active).
For `N=c1oc2ccccc2cc1C(=O)N/N=C/c1ccccc1`, the inhibition was 89.2% (active).
With `Cc1cccc(C(=O)Nc2ccc(C(=O)N/N=C/c3cccc(C)n3)cc2)c1` the inhibition was -5% (inactive).
`O=C(Nc1ccnn1C1CCN(Cc2cccc(OCCO)c2)CC1)C1CCCC1` was tested, and the inhibition was -17.8% (inactive).
In the case of `O=C(Oc1ccc(-c2nc(-c3ccccn3)no2)cc1)c1ccccc1`, the inhibition is reported as 97.9% (active).
`CCCCCc1ccc(-c2ccc(OCC)cc2)nc1` was tested, and the inhibition was -5.2% (inactive).
`Cc1ccc(-c2nc(-c3ccncc3)no2)c(C)c1` was tested, and the inhibition was 49.8% (inactive).
`COc1cc2ccccc2cc1C(=O)Nc1nc(C)c(C(C)=O)s1` was tested, and the inhibition was 16.4% (inactive).
With `CCOC(=O)c1sc(NC(=O)c2ccncc2)nc1C` the inhibition was 97.5% (active).
For `Cc1nn(C)c(C)c1NS(=O)(=O)c1ccc(OC(F)(F)F)cc1`, the inhibition was 5.85% (inactive).
For `COc1ccc(-c2cn3cccnc3n2)cc1`, the inhibition was -11.4% (inactive).
In the case of `CC(=O)Nc1ccc(NC(=O)C(NS(=O)(=O)c2ccc3c(c2)OCCO3)C(C)C)cc1` (configuration not stated), the inhibition is reported as 16.7% (inactive).
`CCOc1ccc(NC(=S)N2CCC(NC(=O)c3ccccc3)CC2)cc1` was tested, and the inhibition was -17.6% (inactive).
`C=CCC(NC(=O)Cc1ccccc1)C(=O)NCCC` (configuration not stated) was tested, and the inhibition was -9.67% (inactive).
`O=C(CC1C(=O)NCCN1C(=O)c1ccc([N+](=O)[O-])cc1)Nc1cccc(Cl)c1` (configuration not stated) was tested, and the inhibition was -13.3% (inactive).
For `CCOC(=O)c1cccc(NC(=O)c2ccc(F)cc2F)c1`, the inhibition was 53.3% (active).
In the case of `COc1ccccc1NC(=O)c1c(Br)cnn1C`, the inhibition is reported as -0.608% (inactive).
`Cc1noc(/C=C/c2ccco2)c1S(=O)(=O)N1CCC(C(=O)N2CCc3ccccc32)CC1` was tested, and the inhibition was -4.32% (inactive).
In the case of `Cc1cc2nc(-c3ccc(NC(=O)c4cccnc4)cc3)oc2cc1C`, the inhibition is reported as -15% (inactive).
For `CN(CC(=O)Nc1ccc(Cl)cc1)C(=O)CNC(=O)c1ccc2ccccc2c1`, the inhibition was 64.9% (active).
In the case of `CC(C)NC(=S)Nc1cccc2cnccc12`, the inhibition is reported as 5.39% (inactive).
With `CCCN(CCc1ccccc1)C1CCc2c(O)cccc2C1` (configuration not stated) the inhibition was -8.37% (inactive).
With `CCNC(=O)NNC(=O)C1CC(c2cccs2)=NO1` (configuration not stated) the inhibition was -11.1% (inactive).
In the case of `CC(C)C(=O)Nc1nnc(Sc2ccc(N(C)C)cc2)s1`, the inhibition is reported as -0.866% (inactive).
In the case of `Cc1cccc(/C=N/NC(=O)CNc2cccc3ccccc23)n1`, the inhibition is reported as 78.3% (active).
`O=C(COC(=O)c1ccc(F)cc1)Nc1ccc2c(c1)OCO2` was tested, and the inhibition was -6.02% (inactive).
In the case of `CCn1nc(C)c(CN2CCN(Cc3ccc(OC)c(C)c3C)C(CCO)C2)c1C` (configuration not stated), the inhibition is reported as -13.1% (inactive).
With `COc1ccc(C(=O)/C=C/Nc2ccccn2)cc1` the inhibition was 97.2% (active).
For `CN1CCNC(=O)C1CC(=O)N1CC=C(c2ccc(F)cc2)CC1` (configuration not stated), the inhibition was 4.55% (inactive).
For `O=C(CCNC(=O)c1ccc(Cl)cc1)NC1CCCc2ccccc21` (configuration not stated), the inhibition was 2% (inactive).
With `Oc1cc2c(cc1O)CN(C(=S)NCCc1ccc(Cl)cc1)CCC2` the inhibition was 1.23% (inactive).
For `Cc1cc(NC(=O)COc2ccc([N+](=O)[O-])cc2)no1`, the inhibition was -2.83% (inactive).
For `N#C/C(=C(/O)Cc1cccc2ccccc12)c1nc2ccccc2s1`, the inhibition was 1.83% (inactive).
With `COc1ccc(C(C)=O)cc1COC(=O)Cn1cnc2ccccc2c1=O` the inhibition was -0.874% (inactive).
For `Cc1c(C(=O)NCCN(C)C)oc2ccc(S(=O)(=O)N3CCCC3)cc12`, the inhibition was 4.61% (inactive).
`Cc1ccccc1C(=O)Nc1ccc(N2CCCCCC2)cc1` was tested, and the inhibition was 72.7% (active).
With `O=S(=O)(c1cnccc1N1CCN(/N=C/c2ccc(Br)cc2)CC1)N1CCCCC1` the inhibition was -13.3% (inactive).
In the case of `O=C(OCC(=O)N1CCCC1)c1ccco1`, the inhibition is reported as -23.3% (inactive).
With `Cc1ccc(NC(=O)c2cc(-c3ccccc3O)n[nH]2)cc1C` the inhibition was -12.4% (inactive).
For `CCOC(=O)/C(C#N)=C/c1ccc(N2CCCCC2)cc1`, the inhibition was 52.8% (active).
With `CCc1ccc(C(=O)COC(=O)c2ccco2)cc1` the inhibition was 66.8% (active).
`COc1cc(C(=O)OC2CCOC2=O)c([N+](=O)[O-])cc1OC` (configuration not stated) was tested, and the inhibition was -15.4% (inactive).
For `Cc1ccccc1CSc1nnc(-c2ccccn2)n1N`, the inhibition was 7.46% (inactive).
For `Cc1nonc1C(=O)N/N=C/c1ccc(O)cc1`, the inhibition was 98.9% (active).
For `COc1ccc(-n2nnnc2-c2nc3ccccc3s2)cc1`, the inhibition was 54.6% (active).
With `Cn1cc[n+](C)c1COc1ccc(C=O)cc1` the inhibition was -1.65% (inactive).
In the case of `CCOC(=O)C(CC)Sc1ncnc2c1nnn2-c1ccc(F)cc1` (configuration not stated), the inhibition is reported as -3.73% (inactive).
For `O=C(COc1ccc([N+](=O)[O-])cc1Cl)Nc1ccc2[nH]c(=O)[nH]c2c1`, the inhibition was -8.3% (inactive).
With `COc1ccc(CN(C)C(=O)Cc2ccsc2)c(OC)c1OC` the inhibition was -22.6% (inactive).
In the case of `CC(=O)N(C1=C(Cl)C(=O)c2ccccc2C1=O)c1ccc(C(=O)O)cc1`, the inhibition is reported as 81.4% (active).
In the case of `CCOc1ccc2[nH]c(=O)c(C(c3nnnn3CCOC)N3CCOCC3)cc2c1` (configuration not stated), the inhibition is reported as 7.39% (inactive).
For `Nc1nc(NCC(=O)O)nc(N2CCCCCC2)c1[N+](=O)[O-]`, the inhibition was 11.1% (inactive).
`O=S(=O)(Cc1nnnn1-c1ccccc1)c1ccccc1` was tested, and the inhibition was 6.33% (inactive).
With `COc1cccc(-n2nc(C(=O)N3CCN(Cc4ccccc4)CC3)c3ccccc3c2=O)c1` the inhibition was -0.104% (inactive).
For `COc1cc(OC)cc(-c2nc(=S)n3ccsc3n2)c1`, the inhibition was -9.64% (inactive).
For `COCCNC(=O)CCCN1C(=O)c2ccccc2Sc2ncccc21`, the inhibition was -28.9% (inactive).
For `CCc1cccc(C)c1NC(=O)COC(=O)Cc1ccsc1`, the inhibition was -15.1% (inactive).
In the case of `CCN1CCN(C(=O)/C=C\C(=O)O)CC1`, the inhibition is reported as -13.9% (inactive).
With `COc1ccccc1-n1nnnc1S(=O)(=O)Cc1ccc(Cl)cc1` the inhibition was -13.9% (inactive).
For `C[C@@H]1CN([C@@H](C)CO)C(=O)c2cccc(NS(=O)(=O)c3ccc(F)cc3)c2O[C@H]1CN(C)C(=O)NC1CCCCC1`, the inhibition was -9.28% (inactive).
In the case of `O=C(Nc1ccc(NC(=O)c2ccc3c(c2)OCO3)cc1)c1cccc(Cl)c1`, the inhibition is reported as -11.5% (inactive).
In the case of `O=C(CN1CCCCC1)Nc1ccccc1C(=O)NC1CC1`, the inhibition is reported as -13.9% (inactive).
With `O=c1oc2ccccc2cc1-c1cn(-c2ccccc2)c(=S)[nH]1` the inhibition was 94% (active).
